Inhibition data for 112 compounds are collected here from PubChem BioAssay AID488890 (Southern Research Specialized Biocontainment Screening …, 2010).

The campaign covered roughly 320,000 compounds. About 1,300 (0.41%) were called active. Inconclusive results (about 3%) are left out. The rule behind the calls is not given here. Not all results are given here. Potency and affinity values are given separately.

The assay can be described thus: growth inhibition of non-replicating M. tuberculosis (AID 488890).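 Note: plate controls were DMSO cells for no effect and high antibiotic wells for full effect.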 Conditions: Mycobacterium tuberculosis non-replicating, at 25 µM, stronger effect = higher value.
As a reminder, the inhibition is the relative decrease from the control value, in per cent. On to `CC(=O)Oc1ccc(S(=O)(=O)c2ccc(OC(C)=O)cc2)cc1`, for which the inhibition was -5.93%.

As for `Cc1ccc(S(=O)(=O)Nc2ccc3c(c2)C(=O)N([C@H](C)CO)C[C@H](C)[C@@H](CN(C)C(=O)Nc2ccc(C(F)(F)F)cc2)O3)cc1`, the inhibition was 46.2%.

In the case of `COc1cccc(-c2nn(-c3ccccc3)cc2CN(C)Cc2ccno2)c1`, the inhibition was determined as 2.32%.

Consider `S=c1[nH]nc(Cc2ccc(Cl)cc2)n1-c1ccc2c(c1)OCCO2`, for which the inhibition is -2%.

With `O=C(NC(=S)Nc1ccc(S(=O)(=O)Nc2nccs2)cc1)C1CC1`, the inhibition was determined as 23.6%.

Regarding `O=C(Nc1ccc(S(=O)(=O)Nc2nccs2)cc1)C1CCCCC1`, the inhibition was 60.2%.

Turning to `Cc1ccc(C(=O)NC(=S)NNC(=O)CC#N)cc1`, the inhibition was 39.8%.

As for `Cc1ccc(C(=O)NNC(=O)c2ccc(C)cc2)cc1`, the inhibition is -1.12%.

`Cc1cc(C(=O)N2CCN(c3ncccn3)CC2)nn1C`: the inhibition is -1.81%.

Take `COc1cccc(/C=C/C(=O)OCCN2C(=O)c3ccccc3C2=O)c1`: the inhibition is 24.5%.

In the case of `CC1(C)C(=O)OC(c2cccc([N+](=O)[O-])c2)C2(CCCCC2)C1=O` (configuration not stated), the inhibition stood at 12.6%.

For `COc1ccc(C2(CNC(=O)c3ccccc3)CCOCC2)cc1`, the inhibition was -1.08%.

For `CC(=O)c1ccc(NC(=O)c2ccccc2-c2ccccc2C(=O)O)cc1`, the inhibition came out at 78.9%.

For `COC(=O)c1ccc(NC(=O)c2ccccc2-c2ccccc2C(=O)O)cc1`, the inhibition was 65.6%.

As for `COC(=O)C[C@H](NC(=O)Cn1cnc2c(SC)nc(N)nc21)C(=O)OC`, the inhibition is -10.4%.

For `CC(=O)c1ccc(NC(=O)CNC2CCCCC2)cc1`, the inhibition was -1.52%.

With `Cc1c(N=c2c(=O)c3ccccc3c2=O)c(=O)n(-c2ccccc2)n1C`, the inhibition was -4.23%.

As for `CCC/C(O)=C1\C(=O)CC(C)(C)CC1=Nc1ccccc1O`, the inhibition is 2.5%.

On to `CC1c2[nH]c3ccccc3c2C[C@H]2C(=O)N(CCCN(C)C)CC(=O)N12` (some centres not stated), for which the inhibition is -5.98%.

As for `Cc1ccc(C(=O)CCNc2ccccc2)o1`, the inhibition was -1.75%.

Consider `Cc1ccc(C(=O)Nc2ccc(NC(=O)c3ccc(C)o3)cc2)o1`, for which the inhibition is 0.92%.

Regarding `Cc1ccc(NC(=O)COC(=O)c2cc(=O)c3ccccc3o2)c(Br)c1`, the inhibition is 6.59%.

`Cc1cc(/C=C2\SC(=S)NC2=O)c(C)n1C1CC1`: the inhibition was 43.8%.

With `CCN1C(=O)C(=Cc2cc(C)n(C3CC3)c2C)C(=O)N(CC)C1=S`, the inhibition was 69.5%.

As to `CCCS(=O)(=O)C/C(N)=N/OC(=O)c1ccc(Cl)cc1`, the inhibition was found to be 3.52%.

Consider `COc1ccc(NC(=O)CN(C)CC(=O)Nc2ccccc2SC)cc1`, for which the inhibition was -4.75%.

In the case of `O=C(NNc1nc2c(F)cc(F)cc2s1)c1ccccc1`, the inhibition is -1.93%.

With `CCOCC(=O)Nc1nc2ccc(OCC)cc2s1`, the inhibition was 80%.

Consider `O=C(Nc1nc(-c2cc(F)ccc2F)cs1)C1=COCCO1`, for which the inhibition was 22.8%.

Take `O=C(Nc1nc2c(F)cc(F)cc2s1)c1ccco1`: the inhibition amounted to 36.2%.

With `COCC(=O)Nc1nc2ccc(C)cc2s1`, the inhibition came to 49%.

Turning to `Cc1csc(NC(=O)c2cnccn2)n1`, the inhibition amounted to 16.7%.

As to `Cc1onc(-c2ccccc2)c1C(=O)Nc1nc(-c2cc(F)ccc2F)cs1`, the inhibition was -10.6%.

In the case of `Cc1ccc(C)c(-c2csc(NC(=O)c3c(C)noc3C)n2)c1`, the inhibition is -15%.

Turning to `CC(C)Cc1ccc(CN2CCCC(NC(=O)CCN3CCOCC3)C2)cc1` (configuration not stated), the inhibition is 34.5%.

Regarding `CCS(=O)(=O)N1CCC(C(=O)Oc2ccc(C(=O)OC)cc2)CC1`, the inhibition is 4.94%.

As for `Cc1ccc2nc(NC(=O)c3ccccc3F)sc2c1`, the inhibition is 2.6%.

For the compound `Cc1ccc2nc(NC(=O)COC(=O)c3ccccn3)sc2c1`, the inhibition stood at 76.5%.

As to `O=C(Nc1nc2ccc(F)cc2s1)Oc1ccccc1`, the inhibition turned out to be 6.26%.

On to `O=C(Nc1nc2ccc(F)cc2s1)c1cccs1`, for which the inhibition was determined as 33.5%.

As to `CSc1ncccc1C(=O)Nc1ncc(C)s1`, the inhibition amounted to 13.3%.

With `Cc1cnc(NC(=O)c2ccncc2)s1`, the inhibition is -17.1%.

As to `CCc1ccc(C(=O)NNc2cc(Cl)cc(Cl)c2)cc1`, the inhibition was determined as 67.2%.

For `CN(C)c1ccc(NC(=O)CCCCCn2nnc3ccccc3c2=O)cc1`, the inhibition came out at 2.13%.

For the compound `O=[N+]([O-])c1cccc(-c2nnc(-c3ccccc3F)o2)c1`, the inhibition came to 35.9%.

`O=[N+]([O-])c1cccc(-c2nnc(-c3ccccc3)o2)c1`: the inhibition worked out at 75.3%.

On to `Cc1ccc(C(=O)Nc2ccc(C(=O)N/N=C/c3ccc(C)o3)cc2)cc1`, for which the inhibition stood at 9.26%.

For `Cc1cccc(NC(=O)CCNS(=O)(=O)c2ccc(Cl)cc2)c1`, the inhibition is -5.22%.

Turning to `CCOC(=O)C1(Cc2ccc(OC)cc2)CCN(C(=O)CN2CCOC2=O)CC1`, the inhibition is -7.21%.

As to `CN(C)S(=O)(=O)c1ccc(Oc2ccccc2)cc1`, the inhibition came to 27.6%.

For `CN(C)S(=O)(=O)c1ccc(C(=O)OCCc2ccccc2)cc1`, the inhibition was 42.9%.

Turning to `COc1cc(/C=N/Nc2ccc(Cl)c(C(=O)O)c2)ccc1OC(=O)c1ccc(F)cc1`, the inhibition was determined as 52.6%.

On to `O=C(NC(NNc1ccc([N+](=O)[O-])cc1)(C(F)(F)F)C(F)(F)F)c1ccc(F)cc1`, for which the inhibition came out at 29.8%.

`O=C(N/N=C1\CCCc2c1[nH]c1ccc([N+](=O)[O-])cc21)c1ccncc1`: the inhibition is -12.5%.

For `CC(C)c1ccc2[nH]c3c(c2c1)CCCC3=O`, the inhibition is 6.88%.

As for `O=C(NN=C1CCCCCC1)c1ccncc1`, the inhibition is 70.4%.

As for `Nc1ccc(C(=O)N/N=C2\CCCc3c2[nH]c2ccccc32)cc1`, the inhibition is 19.8%.

With `C/C(=N\NC(=O)c1cccc([N+](=O)[O-])c1)c1ccncc1`, the inhibition was 8.18%.

For the compound `CC(/C=C/c1ccc2c(c1)OCO2)=N\NC(=O)c1cccc([N+](=O)[O-])c1`, the inhibition is 68.6%.

Take `CC1=C(/C=C/C(C)=C/C=C/C(C)=C/C(=O)O)C(C)(C)CCC1`: the inhibition is 15.6%.

As to `CC1=C(/C=C/C(=O)O)C(C)(C)CCC1`, the inhibition was 13.1%.

Regarding `COc1cc(NC(=O)CN2CCN(c3ccccc3)CC2)c(C)cc1[N+](=O)[O-]`, the inhibition was -14%.

`O=C1C(c2ccccc2)=C(N2CC2)c2ccccc21`: the inhibition is 15.4%.

With `Nc1c(C(=O)c2ccccc2)sc2c1c(=O)[nH]c(=O)n2-c1ccccc1`, the inhibition was found to be 6.25%.

Take `CCOC(=O)c1nn(-c2cccc(Cl)c2)c2nc(Nc3ccccc3)cc(=O)n12`: the inhibition is 63.6%.

For the compound `CCOC(=O)c1nn(-c2ccc(F)cc2)c2nc(Nc3ccccc3)cc(=O)n12`, the inhibition was 75.5%.

On to `Cc1cc(C(=O)N2CCCC(N3CCN(c4ccccc4C)CC3)C2)n(C)n1` (configuration not stated), for which the inhibition was found to be 8.85%.

In the case of `CCN1CCN(C2CC(=O)NC2=O)CC1` (configuration not stated), the inhibition is -2.18%.

As to `Cc1ccc(NC(=O)C2CCN(C(=O)N3CCOc4ccccc43)CC2)cc1`, the inhibition worked out at 25.7%.

Turning to `Oc1ccc(Br)cc1CN1CCCCCCC1`, the inhibition is 8.51%.

As to `Oc1ccc2ccccc2c1CN1CCCC1`, the inhibition was found to be 21.4%.

`O=C(NC1CCCCC1)C1CCCN(S(=O)(=O)c2cccc3cccnc23)C1` (configuration not stated): the inhibition is -8.57%.

For the compound `CCOC(=O)c1cc(=O)c2c([N+](=O)[O-])ccc(OC)c2o1`, the inhibition is -14.2%.

With `CCOC(=O)c1cc(=O)cc(C(=O)OCC)o1`, the inhibition is -3.36%.

In the case of `COc1cccc(C(=O)NCC(=O)NCc2cc(=O)n(C)c(=O)n2C)c1OC`, the inhibition was -9.9%.

As for `O=C1CNC(=S)N1C1CCCCCC1`, the inhibition worked out at 0.27%.

Regarding `O=C(CCN1C(=O)S/C(=C/c2ccc(F)cc2)C1=O)Nc1ccc(O)c(C(=O)O)c1`, the inhibition was -1.86%.

In the case of `O=C(CCN1C(=O)S/C(=C\c2ccc(F)cc2)C1=O)Nc1ccc(O)cc1C(=O)O`, the inhibition worked out at 24.1%.

`CCCn1c(=O)c2ccccc2n2c(SCc3nnc(-c4ccccc4Br)o3)nnc12`: the inhibition was -5.68%.

In the case of `COC(=O)c1ccn(-c2nc(-c3ccco3)cc(C(F)(F)F)n2)n1`, the inhibition was -17.4%.

On to `O=C(COc1ccccc1Cl)c1ccc2c(c1)CCCC2`, for which the inhibition was 38.7%.

With `Cc1ccc(CCC(=O)Nc2ccc(Cl)cc2)o1`, the inhibition stood at 79.5%.

With `Cc1ccc(C)c(NC(=O)CCc2ccc(C)o2)c1`, the inhibition stood at 79.3%.

As for `Cc1ccc(CCC(=O)Nc2ccc([N+](=O)[O-])cc2Cl)o1`, the inhibition was determined as 75.5%.

With `Cc1ccc(NC(=O)CCc2ccc(C)o2)c(C)c1`, the inhibition came to 68.3%.

For the compound `Cc1ccc(CCC(=O)Nc2ccc(N(C)C)cc2)o1`, the inhibition was determined as 39.5%.

Turning to `Cc1cccc(NC(=O)CCc2ccc(C)o2)c1`, the inhibition turned out to be 25.7%.

With `Cc1cccn2c(=O)c3cc(S(=O)(=O)c4ccccc4)c(=N)n(Cc4cccnc4)c3nc12`, the inhibition was -4.09%.

In the case of `Cc1ccc(C(=O)N2CCC(C(=O)Nc3cccc([N+](=O)[O-])c3)CC2)cc1`, the inhibition was found to be 28.6%.

Turning to `Cc1ccccc1NC(=O)Cn1nc(C(=O)O)c2ccccc2c1=O`, the inhibition was -3.67%.

As to `Cc1ccc(C)c(-n2c(-c3csc(C)c3)n[nH]c2=S)c1`, the inhibition worked out at 11.6%.

`CCCC(=O)Nc1ccc(C2C(=O)c3ccccc3C2=O)cc1`: the inhibition is -4.62%.

Take `O=C(Nc1ccc(N2CCN(C(=O)c3ccccc3)CC2)cc1)c1ccc2c(c1)OCO2`: the inhibition worked out at 13.6%.

With `CCOC(=O)N1CCC(NS(=O)(=O)c2cc3c(cc2C)NC(=O)CO3)CC1`, the inhibition is 8.95%.

`CCOC(=O)N1CCC(NC(=O)CN(C)S(=O)(=O)c2cc3c(cc2Cl)NC(=O)CO3)CC1`: the inhibition was 31.8%.

Consider `O=C1NCC(O)=C1C=NCCO`, for which the inhibition was -6.04%.

Consider `Oc1ccccc1N=Cc1ccc[nH]1`, for which the inhibition was determined as 72.2%.

In the case of `CCOc1ccc(NC(=O)CSc2nc(-c3cccs3)cc(C(F)(F)F)n2)c([N+](=O)[O-])c1`, the inhibition worked out at 7.92%.

For `CCN(CC)C(=O)CSc1nc2c(c(-c3cccnc3)c1C#N)CCCC2`, the inhibition worked out at 24%.

Consider `CN(c1ccccc1)S(=O)(=O)c1ccc(C(=O)OCC(=O)NCc2ccco2)cc1`, for which the inhibition is 18.2%.

For `O=C(N/N=C/c1ccc([N+](=O)[O-])o1)c1ccccc1NS(=O)(=O)c1cccs1`, the inhibition was determined as 48%.

For `O=C(N/N=C/c1ccc([N+](=O)[O-])cc1)c1cc2ccccc2o1`, the inhibition stood at 6.74%.

Regarding `Nc1nonc1C(=O)N/N=C/c1ccc(-c2cccc([N+](=O)[O-])c2)o1`, the inhibition was -4.42%.

On to `O=C(N/N=C/c1cccc([N+](=O)[O-])c1)c1cc2ccccc2o1`, for which the inhibition amounted to 21.7%.

Turning to `O=C(N/N=C/c1ccc([N+](=O)[O-])cc1)c1ccc(NS(=O)(=O)c2cccs2)cc1`, the inhibition worked out at 17.2%.

Consider `Cc1cc(C(=O)N/N=C/c2ccc([N+](=O)[O-])cc2)c(C)o1`, for which the inhibition was -13.2%.

Regarding `Cc1ccc(/C=N/NC(=O)c2cc(C)oc2C)o1`, the inhibition was 3.1%.

`Nc1nonc1C(=O)N/N=C/c1ccc(Br)o1`: the inhibition was -9.49%.

Take `O=S(=O)(Nc1nc2ccccc2nc1Cl)c1ccc2ccccc2c1`: the inhibition worked out at 47.8%.

For `Cc1ccc(NC(=O)COC(=O)C2CCN(c3ccc(C(F)(F)F)cn3)CC2)cc1C`, the inhibition was 14.8%.

With `N#Cc1nc(N2CCCCC2)nc(N2CCOCC2)n1`, the inhibition was found to be 13.1%.

As to `C=CCn1c(CNC(=O)c2ccco2)nnc1SCC(=O)c1ccccc1`, the inhibition is 12.6%.
